Assay results taken from the supplement of paper PMC7411054.

Experiments:
Settings in all cases: treatment time: 24 h
A549-ACTB-RAB5A [1] = assay: lowest phenotypically active concentration; higher = less potent
Outline: (§1)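 Cells from fifteen gene-edited reporter lines (A549, HepG2 and WPMY1) were treated for 24 h at 0.3, 1, 3 or 9 µM and imaged live, four wells per condition. Features were normalised per well to solvent control wells. A condition deviated if ≥3 of 4 wells passed the 95th percentile of control Euclidean distances and was reproducible if its median replicate Pearson correlation beat the 95th percentile of non-replicates; phenotypic activity needed both.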

A549-GM130-SQSTM1 [2] = assay: as above
Outline: as §1

A549-TUBA1B-RELA [3] = assay: as above
Outline: as §1

HepG2-ACTB-RAB5A [4] = assay: as above
Outline: as §1

A549-ACTB-RAB5A [5] = assay: phenotypically active (imaging signature differs from DMSO and reproducible) at any of 0.3-9 uM (binary (1 = active, 0 = inactive)); higher = active
Outline: as §1

A549-CANX-COX4 = assay: as above
Outline: as §1

A549-GM130-SQSTM1 [6] = assay: as above
Outline: as §1

A549-TP53BP1-CLTA = assay: as above
Outline: as §1

A549-TUBA1B-RELA [7] = assay: as above
Outline: as §1

HepG2-ACTB-RAB5A [8] = assay: as above
Outline: as §1

HepG2-CANX-COX4 = assay: as above
Outline: as §1

HepG2-GM130-SQSTM1 = assay: as above
Outline: as §1

HepG2-TP53BP1-CLTA = assay: as above
Outline: as §1

HepG2-TUBA1B-RELA = assay: as above
Outline: as §1

WPMY1-ACTB-RAB5A = assay: as above
Outline: as §1

WPMY1-CANX-COX4 = assay: as above
Outline: as §1

WPMY1-GM130-SQSTM1 [9] = assay: as above
Outline: as §1

WPMY1-TP53BP1-CLTA = assay: as above
Outline: as §1

WPMY1-TUBA1B-RELA = assay: as above
Outline: as §1

WPMY1-GM130-SQSTM1 [10] = assay: lowest phenotypically active concentration; higher = less potent
Outline: as §1

**Q.** Which results are given for `COc1ccc(Cl)cc1NC(=O)Nc1cc(C)nc2ccccc12`?
**A.** lowest phenotypically active concentration (A549-ACTB-RAB5A [1]): 3 µM; lowest phenotypically active concentration (A549-GM130-SQSTM1 [2]): 3 µM; lowest phenotypically active concentration (A549-TUBA1B-RELA [3]): 3 µM; lowest phenotypically active concentration (HepG2-ACTB-RAB5A [4]): 3 µM; phenotypically active (A549-ACTB-RAB5A [5]): 1 (active); phenotypically active (A549-CANX-COX4): 0 (inactive); phenotypically active (A549-GM130-SQSTM1 [6]): 1 (active); phenotypically active (A549-TP53BP1-CLTA): 0 (inactive); phenotypically active (A549-TUBA1B-RELA [7]): 1 (active); phenotypically active (HepG2-ACTB-RAB5A [8]): 1 (active); phenotypically active (HepG2-CANX-COX4): 1 (active); phenotypically active (HepG2-GM130-SQSTM1): 1 (active); phenotypically active (HepG2-TP53BP1-CLTA): 1 (active); phenotypically active (HepG2-TUBA1B-RELA): 1 (active); phenotypically active (WPMY1-ACTB-RAB5A): 0 (inactive); phenotypically active (WPMY1-CANX-COX4): 0 (inactive); phenotypically active (WPMY1-GM130-SQSTM1 [9]): 0 (inactive); phenotypically active (WPMY1-TP53BP1-CLTA): 0 (inactive); phenotypically active (WPMY1-TUBA1B-RELA): 0 (inactive)

**Q.** With `CC(=O)Nc1ccc(NC(=S)NC(=O)c2ccc(C(C)(C)C)cc2)cc1` [Tenovin-1] as the compound, how does the “lowest phenotypically active concentration” value (A549-ACTB-RAB5A [1]) read?
**A.** 1 µM

**Q.** And the “lowest phenotypically active concentration” value (A549-GM130-SQSTM1 [2])?
**A.** 1 µM

**Q.** And the “lowest phenotypically active concentration” value (A549-TUBA1B-RELA [3])?
**A.** 1 µM

**Q.** And the “lowest phenotypically active concentration” value (WPMY1-GM130-SQSTM1 [10])?
**A.** 1 µM

**Q.** And the phenotypically active (A549-ACTB-RAB5A [5])?
**A.** 1 (active)

**Q.** What about the phenotypically active (A549-CANX-COX4) of the same compound?
**A.** 0 (inactive)

**Q.** What about the phenotypically active (A549-GM130-SQSTM1 [6]) of the same compound?
**A.** 1 (active)

**Q.** What about the phenotypically active (A549-TP53BP1-CLTA) of the same compound?
**A.** 0 (inactive)

**Q.** What about the phenotypically active (A549-TUBA1B-RELA [7]) of the same compound?
**A.** 1 (active)

**Q.** What about the phenotypically active (HepG2-ACTB-RAB5A [8]) of the same compound?
**A.** 0 (inactive)

**Q.** And the phenotypically active (HepG2-CANX-COX4)?
**A.** 1 (active)

**Q.** What about the phenotypically active (HepG2-GM130-SQSTM1) of the same compound?
**A.** 0 (inactive)

**Q.** What about the phenotypically active (HepG2-TP53BP1-CLTA) of the same compound?
**A.** 1 (active)

**Q.** What about the phenotypically active (HepG2-TUBA1B-RELA) of the same compound?
**A.** 1 (active)

**Q.** And the phenotypically active (WPMY1-ACTB-RAB5A)?
**A.** 1 (active)

**Q.** What about the phenotypically active (WPMY1-CANX-COX4) of the same compound?
**A.** 1 (active)

**Q.** And the phenotypically active (WPMY1-GM130-SQSTM1 [9])?
**A.** 1 (active)

**Q.** And the phenotypically active (WPMY1-TP53BP1-CLTA)?
**A.** 1 (active)

**Q.** And the phenotypically active (WPMY1-TUBA1B-RELA)?
**A.** 1 (active)

**Q.** For `N#C/C(=C/c1ccc(-c2cc(Cl)ccc2Cl)o1)C(=O)Nc1cccc2ncccc12`, which “lowest phenotypically active concentration” value (A549-ACTB-RAB5A [1]) is on record?
**A.** 3 µM

**Q.** What about the “lowest phenotypically active concentration” value (A549-GM130-SQSTM1 [2]) of the same compound?
**A.** 9 µM

**Q.** And the “lowest phenotypically active concentration” value (A549-TUBA1B-RELA [3])?
**A.** ≤ 0.3 µM

**Q.** What about the “lowest phenotypically active concentration” value (HepG2-ACTB-RAB5A [4]) of the same compound?
**A.** 3 µM

**Q.** What about the phenotypically active (A549-ACTB-RAB5A [5]) of the same compound?
**A.** 1 (active)

**Q.** And the phenotypically active (A549-CANX-COX4)?
**A.** 0 (inactive)

**Q.** What about the phenotypically active (A549-GM130-SQSTM1 [6]) of the same compound?
**A.** 1 (active)

**Q.** What about the phenotypically active (A549-TP53BP1-CLTA) of the same compound?
**A.** 0 (inactive)

**Q.** What about the phenotypically active (A549-TUBA1B-RELA [7]) of the same compound?
**A.** 1 (active)

**Q.** What about the phenotypically active (HepG2-ACTB-RAB5A [8]) of the same compound?
**A.** 1 (active)

**Q.** And the phenotypically active (HepG2-CANX-COX4)?
**A.** 0 (inactive)

**Q.** What about the phenotypically active (HepG2-GM130-SQSTM1) of the same compound?
**A.** 0 (inactive)

**Q.** What about the phenotypically active (HepG2-TP53BP1-CLTA) of the same compound?
**A.** 0 (inactive)

**Q.** What about the phenotypically active (HepG2-TUBA1B-RELA) of the same compound?
**A.** 0 (inactive)

**Q.** And the phenotypically active (WPMY1-ACTB-RAB5A)?
**A.** 0 (inactive)

**Q.** What about the phenotypically active (WPMY1-CANX-COX4) of the same compound?
**A.** 1 (active)

**Q.** What about the phenotypically active (WPMY1-GM130-SQSTM1 [9]) of the same compound?
**A.** 0 (inactive)

**Q.** And the phenotypically active (WPMY1-TP53BP1-CLTA)?
**A.** 0 (inactive)

**Q.** What about the phenotypically active (WPMY1-TUBA1B-RELA) of the same compound?
**A.** 0 (inactive)

**Q.** How did the “lowest phenotypically active concentration” value (A549-ACTB-RAB5A [1]) turn out when `CCCc1cc(C)n(C)c(=O)c1CN(C)C(=O)c1cc(-c2ccc(N3CCN(C(C)C)CC3)nc2)cc2c1cnn2C(C)C` was run?
**A.** 3 µM

**Q.** What about the “lowest phenotypically active concentration” value (A549-GM130-SQSTM1 [2]) of the same compound?
**A.** 3 µM

**Q.** And the “lowest phenotypically active concentration” value (A549-TUBA1B-RELA [3])?
**A.** 3 µM

**Q.** What about the “lowest phenotypically active concentration” value (HepG2-ACTB-RAB5A [4]) of the same compound?
**A.** 9 µM

**Q.** What about the “lowest phenotypically active concentration” value (WPMY1-GM130-SQSTM1 [10]) of the same compound?
**A.** 3 µM

**Q.** And the phenotypically active (A549-ACTB-RAB5A [5])?
**A.** 1 (active)

**Q.** And the phenotypically active (A549-CANX-COX4)?
**A.** 0 (inactive)

**Q.** What about the phenotypically active (A549-GM130-SQSTM1 [6]) of the same compound?
**A.** 1 (active)

**Q.** What about the phenotypically active (A549-TP53BP1-CLTA) of the same compound?
**A.** 0 (inactive)

**Q.** And the phenotypically active (A549-TUBA1B-RELA [7])?
**A.** 1 (active)

**Q.** And the phenotypically active (HepG2-ACTB-RAB5A [8])?
**A.** 1 (active)

**Q.** What about the phenotypically active (HepG2-CANX-COX4) of the same compound?
**A.** 0 (inactive)

**Q.** What about the phenotypically active (HepG2-GM130-SQSTM1) of the same compound?
**A.** 1 (active)

**Q.** What about the phenotypically active (HepG2-TP53BP1-CLTA) of the same compound?
**A.** 1 (active)

**Q.** What about the phenotypically active (HepG2-TUBA1B-RELA) of the same compound?
**A.** 0 (inactive)

**Q.** What about the phenotypically active (WPMY1-ACTB-RAB5A) of the same compound?
**A.** 1 (active)

**Q.** And the phenotypically active (WPMY1-CANX-COX4)?
**A.** 1 (active)

**Q.** And the phenotypically active (WPMY1-GM130-SQSTM1 [9])?
**A.** 1 (active)

**Q.** And the phenotypically active (WPMY1-TP53BP1-CLTA)?
**A.** 1 (active)

**Q.** And the phenotypically active (WPMY1-TUBA1B-RELA)?
**A.** 1 (active)

**Q.** For `CN1C(=O)/C(=C2/Nc3ccccc3/C2=N/O)c2ccc(Br)cc21`, which “lowest phenotypically active concentration” value (A549-ACTB-RAB5A [1]) is on record?
**A.** ≤ 0.3 µM

**Q.** And the “lowest phenotypically active concentration” value (A549-GM130-SQSTM1 [2])?
**A.** ≤ 0.3 µM

**Q.** And the “lowest phenotypically active concentration” value (A549-TUBA1B-RELA [3])?
**A.** ≤ 0.3 µM

**Q.** And the “lowest phenotypically active concentration” value (HepG2-ACTB-RAB5A [4])?
**A.** ≤ 0.3 µM

**Q.** What about the “lowest phenotypically active concentration” value (WPMY1-GM130-SQSTM1 [10]) of the same compound?
**A.** ≤ 0.3 µM

**Q.** And the phenotypically active (A549-ACTB-RAB5A [5])?
**A.** 1 (active)

**Q.** And the phenotypically active (A549-CANX-COX4)?
**A.** 0 (inactive)

**Q.** What about the phenotypically active (A549-GM130-SQSTM1 [6]) of the same compound?
**A.** 1 (active)

**Q.** What about the phenotypically active (A549-TP53BP1-CLTA) of the same compound?
**A.** 0 (inactive)

**Q.** And the phenotypically active (A549-TUBA1B-RELA [7])?
**A.** 1 (active)

**Q.** And the phenotypically active (HepG2-ACTB-RAB5A [8])?
**A.** 1 (active)

**Q.** And the phenotypically active (HepG2-CANX-COX4)?
**A.** 1 (active)

**Q.** What about the phenotypically active (HepG2-GM130-SQSTM1) of the same compound?
**A.** 0 (inactive)

**Q.** What about the phenotypically active (HepG2-TP53BP1-CLTA) of the same compound?
**A.** 0 (inactive)

**Q.** What about the phenotypically active (HepG2-TUBA1B-RELA) of the same compound?
**A.** 0 (inactive)

**Q.** What about the phenotypically active (WPMY1-ACTB-RAB5A) of the same compound?
**A.** 1 (active)

**Q.** And the phenotypically active (WPMY1-CANX-COX4)?
**A.** 1 (active)

**Q.** What about the phenotypically active (WPMY1-GM130-SQSTM1 [9]) of the same compound?
**A.** 1 (active)

**Q.** And the phenotypically active (WPMY1-TP53BP1-CLTA)?
**A.** 0 (inactive)

**Q.** What about the phenotypically active (WPMY1-TUBA1B-RELA) of the same compound?
**A.** 0 (inactive)
